# Assay results from PubChem BioAssay.
# Calls of active or inactive are those of the source.
# Key:
# [1] = system: PRMT1 (protein arginine N-methyltransferase 1); assay: PRMT1 binders on small-molecule microarrays, primary screen, biochemical, small-molecule microarray, 635 nm fluorescence (AID 1088); conditions: small-molecule microarray binding, higher = more signal;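 also: binding of Prmt1 protein to compounds spotted on small-molecule microarray slides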
# [2] = yeast growth modulation, basal conditions, primary screen, YJM789 clinical isolate, OD600, 24 h (AID 1089);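 also: growth of clinical yeast isolate S. cerevisiae YJM 789 seeded 1000 cells per well; test concentration not given here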; conditions: S. cerevisiae YJM789 growth, higher = more signal, called active from +8 up or from −8 down
# [3] = fission yeast growth modulation, primary screen, strain 972, OD600, 24 h, no modulator (AID 1090);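 also: basal condition with compound alone and no growth modifier present; test concentration not given here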; conditions: S. pombe 972 growth, higher = more signal, called active from +8 up or from −8 down
# [4] = S. cerevisiae growth modulation with rapamycin, primary screen, strain BY4716, OD600, 96 h (AID 1091); conditions: higher = more signal, called active from +8 up or from −8 down; also: test concentration not given here
# [5] = target: Torsin-1A-interacting protein 2 (Homo sapiens) (UniProt Q8NFQ8); assay: LULL1 binders on small-molecule microarray, primary screen, cell lysate, human LULL1 lysate, 635/667 nm fluorescence (AID 1092); conditions: hLULL1 lysate binding, 635 nm fluorescence, higher = more signal;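 also: probe is lysate of COS7 cells overexpressing human LULL1; score merges per-feature 667 nm fluorescence with signal-to-noise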
# Chain of Torsin-1A-interacting protein 2 (Homo sapiens) (Q8NFQ8 whole entry, looked up): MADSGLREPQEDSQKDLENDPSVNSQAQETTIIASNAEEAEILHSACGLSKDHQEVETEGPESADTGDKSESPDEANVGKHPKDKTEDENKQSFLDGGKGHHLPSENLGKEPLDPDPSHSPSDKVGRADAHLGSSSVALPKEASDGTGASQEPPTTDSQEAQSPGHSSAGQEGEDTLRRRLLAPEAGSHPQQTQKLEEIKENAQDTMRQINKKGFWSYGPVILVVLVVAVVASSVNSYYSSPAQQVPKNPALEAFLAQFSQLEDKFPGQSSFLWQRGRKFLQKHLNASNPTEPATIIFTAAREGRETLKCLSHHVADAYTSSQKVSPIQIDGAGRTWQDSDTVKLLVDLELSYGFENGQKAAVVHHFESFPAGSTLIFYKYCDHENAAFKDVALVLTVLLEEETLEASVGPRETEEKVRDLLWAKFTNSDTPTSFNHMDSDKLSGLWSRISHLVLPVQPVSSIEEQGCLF
# [6] = E. coli growth modulation, two-sided OD650, primary screen, E. coli filamentation project, strain DRC41, 24 h (AID 1093); conditions: OD650, 24 h, higher = more signal, called active from +8 up or from −8 down;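 also: MC1000 strain lacking acrAB efflux and sulA so SOS filamentation is blocked; test concentration not given here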
# [7] = small-molecule microarray binders of probe aLefty2, primary screen, biochemical, biotinylated probe, 635/667 nm fluorescence (AID 1094); conditions: higher = more signal;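 also: score merges spot fluorescence near 667 nm with spot signal-to-noise ratio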
# [8] = system: Noggin (protein binding on small-molecule microarray); assay: Noggin binders on small-molecule microarray, primary screen, biochemical, 635/667 nm fluorescence (AID 1095); conditions: 635 nm fluorescence, higher = more signal;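 also: score merges 667 nm feature fluorescence with signal to noise over triplicate slides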
# [9] = target: Neurogenic locus notch homolog protein 3 (Homo sapiens) (UniProt Q9UM47); assay: NOTCH3 binders on small-molecule microarray, primary screen, biochemical, 635/667 nm fluorescence (AID 1096); conditions: NOTCH3 binding, 635 nm fluorescence, higher = more signal
# Chain of Neurogenic locus notch homolog protein 3 (Homo sapiens) (Q9UM47 whole entry, looked up): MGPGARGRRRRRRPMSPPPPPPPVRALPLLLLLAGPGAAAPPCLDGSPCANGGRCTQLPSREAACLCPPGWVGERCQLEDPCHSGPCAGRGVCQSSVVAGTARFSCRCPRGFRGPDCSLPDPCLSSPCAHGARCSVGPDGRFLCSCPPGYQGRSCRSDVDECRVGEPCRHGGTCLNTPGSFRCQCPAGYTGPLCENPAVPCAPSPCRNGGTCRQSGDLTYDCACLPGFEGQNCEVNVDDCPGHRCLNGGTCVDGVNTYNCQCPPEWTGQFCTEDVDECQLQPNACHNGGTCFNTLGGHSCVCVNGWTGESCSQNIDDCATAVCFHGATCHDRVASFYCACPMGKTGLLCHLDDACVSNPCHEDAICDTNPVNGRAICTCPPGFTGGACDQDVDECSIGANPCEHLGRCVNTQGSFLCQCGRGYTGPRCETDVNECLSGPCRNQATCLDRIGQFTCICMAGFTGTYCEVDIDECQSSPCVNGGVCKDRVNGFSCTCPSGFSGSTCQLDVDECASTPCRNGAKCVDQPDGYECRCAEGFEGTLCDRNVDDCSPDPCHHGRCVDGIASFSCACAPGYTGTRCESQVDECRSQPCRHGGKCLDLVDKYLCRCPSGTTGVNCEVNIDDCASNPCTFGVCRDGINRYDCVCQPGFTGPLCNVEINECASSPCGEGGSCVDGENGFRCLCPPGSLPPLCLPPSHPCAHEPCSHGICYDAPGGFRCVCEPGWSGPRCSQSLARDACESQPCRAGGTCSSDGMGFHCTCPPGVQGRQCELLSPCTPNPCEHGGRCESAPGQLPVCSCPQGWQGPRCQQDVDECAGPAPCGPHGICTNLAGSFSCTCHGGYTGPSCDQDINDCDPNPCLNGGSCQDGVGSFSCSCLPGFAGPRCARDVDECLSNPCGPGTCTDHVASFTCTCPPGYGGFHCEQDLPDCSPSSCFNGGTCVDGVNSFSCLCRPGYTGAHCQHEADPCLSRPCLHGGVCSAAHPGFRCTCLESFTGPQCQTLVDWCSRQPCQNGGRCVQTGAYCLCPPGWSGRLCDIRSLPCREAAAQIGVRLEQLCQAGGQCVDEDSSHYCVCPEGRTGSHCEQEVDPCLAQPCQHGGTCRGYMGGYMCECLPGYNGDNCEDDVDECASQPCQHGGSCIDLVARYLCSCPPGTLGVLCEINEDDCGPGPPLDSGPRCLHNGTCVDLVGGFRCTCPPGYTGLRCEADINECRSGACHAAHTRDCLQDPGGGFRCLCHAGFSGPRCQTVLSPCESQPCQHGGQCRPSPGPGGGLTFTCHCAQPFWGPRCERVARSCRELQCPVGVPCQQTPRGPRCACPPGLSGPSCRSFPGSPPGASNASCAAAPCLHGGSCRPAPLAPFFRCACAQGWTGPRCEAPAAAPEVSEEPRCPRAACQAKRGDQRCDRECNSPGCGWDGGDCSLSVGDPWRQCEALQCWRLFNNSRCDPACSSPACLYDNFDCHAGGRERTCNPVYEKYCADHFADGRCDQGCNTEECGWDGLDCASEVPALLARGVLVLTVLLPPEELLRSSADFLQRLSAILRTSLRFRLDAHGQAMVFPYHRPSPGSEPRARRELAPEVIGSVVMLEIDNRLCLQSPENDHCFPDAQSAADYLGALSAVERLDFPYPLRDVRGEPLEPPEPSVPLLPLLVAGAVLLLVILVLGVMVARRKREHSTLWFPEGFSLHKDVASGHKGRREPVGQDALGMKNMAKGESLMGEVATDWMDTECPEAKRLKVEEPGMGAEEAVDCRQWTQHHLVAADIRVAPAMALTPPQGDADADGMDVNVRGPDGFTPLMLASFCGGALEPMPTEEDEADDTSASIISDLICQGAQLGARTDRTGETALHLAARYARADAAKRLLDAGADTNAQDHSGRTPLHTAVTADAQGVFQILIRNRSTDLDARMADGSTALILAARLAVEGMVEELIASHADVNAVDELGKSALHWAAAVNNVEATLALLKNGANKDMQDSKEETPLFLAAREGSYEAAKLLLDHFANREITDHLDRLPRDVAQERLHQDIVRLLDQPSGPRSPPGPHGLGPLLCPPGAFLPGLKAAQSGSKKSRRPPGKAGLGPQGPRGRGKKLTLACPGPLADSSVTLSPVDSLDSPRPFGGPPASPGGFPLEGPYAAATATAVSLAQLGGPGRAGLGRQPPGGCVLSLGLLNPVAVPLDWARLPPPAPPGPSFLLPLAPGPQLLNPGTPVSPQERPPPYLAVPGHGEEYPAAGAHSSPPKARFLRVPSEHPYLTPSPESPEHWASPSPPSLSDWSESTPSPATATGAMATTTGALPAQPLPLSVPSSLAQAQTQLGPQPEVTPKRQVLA
# [10] = small-molecule microarray binders of probe aEGFR, primary screen, biochemical, biotinylated probe, 635/667 nm fluorescence (AID 1097); conditions: higher = more signal;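 also: probe is a biotinylated anti-EGFR antibody binding compounds printed on slides; score combines fluorescence near 667 nm and signal to noise of each spot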
# [11] = system: Plasmodium falciparum Sir2 (PF13_0152, Sir2A); assay: pfSir2 binders on small-molecule microarrays, primary screen, biochemical, small-molecule microarray, 635 nm fluorescence (AID 1098); conditions: small-molecule microarray binding, fluorescence 635 nm; higher = more signal;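 also: score merges spot fluorescence intensity with its signal-to-noise ratio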
# [12] = small-molecule microarray binders of probe aDKK1, primary screen, biochemical, biotinylated probe, 635/667 nm fluorescence (AID 1099); conditions: higher = more signal;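 also: score merges 667nm spot fluorescence with signal to noise across triplicate slides; reference of the scale not given here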
# [13] = small-molecule microarray binders of probe aCHRDL2, primary screen, biochemical, biotinylated probe, 635/667 nm fluorescence (AID 1100); conditions: higher = more signal
# [14] = splicing luciferase reporter signal modulators, primary screen, spliceosome inhibition project, cell-based, HEK293, splice +/- reporter (AID 1101); conditions: luminescence, 24 h, higher = more signal, called active from +8 up or from −8 down;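 also: HEK293 cells carrying a splicing-competent luciferase reporter gene; test concentration not given here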
# [15] = target: Fibroblast growth factor 10 (Homo sapiens) (UniProt O15520); assay: FGF10 binders on small-molecule microarrays, primary screen, biochemical, small-molecule microarray, 635 nm fluorescence (AID 1102); conditions: FGF10 binding, fluorescence 635 nm, higher = more signal
# Chain of Fibroblast growth factor 10 (Homo sapiens) (O15520 whole entry, looked up): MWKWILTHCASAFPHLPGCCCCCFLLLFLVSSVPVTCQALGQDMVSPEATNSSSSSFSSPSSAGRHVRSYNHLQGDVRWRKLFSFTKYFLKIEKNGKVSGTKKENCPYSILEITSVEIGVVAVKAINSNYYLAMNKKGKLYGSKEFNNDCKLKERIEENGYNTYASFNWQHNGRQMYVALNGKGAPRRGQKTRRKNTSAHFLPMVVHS
# [16] = system: glycogen synthase kinase-3 (GSK3A per assay name; protocol says GSK3B); assay: GSK3 binders on small-molecule microarrays, primary screen, biochemical, small-molecule microarray, 635 nm fluorescence, GSK3A (AID 1103); conditions: small-molecule microarray binding, fluorescence 635 nm; higher = more signal; also: the record names both GSK3A and GSK3B
# [17] = target: Epidermal growth factor receptor (Homo sapiens) (UniProt P00533); assay: EGFR binders on small-molecule microarrays, primary screen, biochemical, small-molecule microarray, 635 nm fluorescence (AID 1104); conditions: EGFR binding, higher = more signal;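 also: score merges 667 nm emission intensity with spot signal to noise over triplicate slides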
# Chain of Epidermal growth factor receptor (Homo sapiens) (P00533 whole entry, looked up): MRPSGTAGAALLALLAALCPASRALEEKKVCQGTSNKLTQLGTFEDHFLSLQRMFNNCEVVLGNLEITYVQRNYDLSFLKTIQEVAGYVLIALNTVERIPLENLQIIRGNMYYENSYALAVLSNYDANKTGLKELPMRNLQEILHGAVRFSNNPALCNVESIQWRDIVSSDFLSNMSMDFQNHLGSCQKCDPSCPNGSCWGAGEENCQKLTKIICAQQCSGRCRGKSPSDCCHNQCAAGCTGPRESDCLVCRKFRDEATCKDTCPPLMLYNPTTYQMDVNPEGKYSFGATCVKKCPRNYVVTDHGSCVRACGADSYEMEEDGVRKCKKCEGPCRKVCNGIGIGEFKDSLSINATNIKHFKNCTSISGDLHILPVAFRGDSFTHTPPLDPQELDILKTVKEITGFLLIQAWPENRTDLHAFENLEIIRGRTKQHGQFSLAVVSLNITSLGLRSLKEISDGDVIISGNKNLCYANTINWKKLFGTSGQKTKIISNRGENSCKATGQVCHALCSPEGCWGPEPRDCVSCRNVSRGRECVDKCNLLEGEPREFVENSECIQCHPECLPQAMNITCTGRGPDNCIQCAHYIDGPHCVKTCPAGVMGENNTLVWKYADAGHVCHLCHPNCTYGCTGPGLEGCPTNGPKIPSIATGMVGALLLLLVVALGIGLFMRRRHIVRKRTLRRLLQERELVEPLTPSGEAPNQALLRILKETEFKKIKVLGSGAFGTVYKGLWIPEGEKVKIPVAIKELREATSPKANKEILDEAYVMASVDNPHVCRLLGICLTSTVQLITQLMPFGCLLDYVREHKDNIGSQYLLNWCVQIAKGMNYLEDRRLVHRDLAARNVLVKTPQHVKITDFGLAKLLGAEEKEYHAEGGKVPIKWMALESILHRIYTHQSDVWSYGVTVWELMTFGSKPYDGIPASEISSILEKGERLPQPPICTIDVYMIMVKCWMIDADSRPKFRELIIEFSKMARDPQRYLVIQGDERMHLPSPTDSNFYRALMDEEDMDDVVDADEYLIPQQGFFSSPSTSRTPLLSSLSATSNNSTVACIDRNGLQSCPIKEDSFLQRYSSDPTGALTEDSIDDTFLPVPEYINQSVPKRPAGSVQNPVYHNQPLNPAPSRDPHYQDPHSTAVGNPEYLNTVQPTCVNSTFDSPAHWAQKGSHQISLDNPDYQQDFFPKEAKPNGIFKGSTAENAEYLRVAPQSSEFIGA
# [18] = target: Follistatin-related protein 3 (Homo sapiens) (UniProt O95633); assay: FSTL3 binders on small-molecule microarrays, primary screen, biochemical, small-molecule microarray, 635 nm fluorescence (AID 1105); conditions: FSTL3 binding, higher = more signal;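 also: score merges emission near 667 nm and signal to noise per printed spot across three slides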
# Chain of Follistatin-related protein 3 (Homo sapiens) (O95633 whole entry, looked up): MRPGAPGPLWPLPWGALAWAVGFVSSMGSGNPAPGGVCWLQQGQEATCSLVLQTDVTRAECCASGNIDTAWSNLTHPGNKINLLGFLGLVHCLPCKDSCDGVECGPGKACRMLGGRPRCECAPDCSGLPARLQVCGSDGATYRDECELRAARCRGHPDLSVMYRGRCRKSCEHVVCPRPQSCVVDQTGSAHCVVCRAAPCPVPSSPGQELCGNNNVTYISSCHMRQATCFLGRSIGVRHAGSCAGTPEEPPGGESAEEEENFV
# [19] = target: Dickkopf-related protein 1 (Homo sapiens) (UniProt O94907); assay: DKK1 binders on small-molecule microarrays, primary screen, biochemical, small-molecule microarray, 635 nm fluorescence scan (AID 1106); conditions: DKK1 binding, higher = more signal;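 also: score merges emission near 667 nm with signal to noise over three replicate slides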
# Chain of Dickkopf-related protein 1 (Homo sapiens) (O94907 whole entry, looked up): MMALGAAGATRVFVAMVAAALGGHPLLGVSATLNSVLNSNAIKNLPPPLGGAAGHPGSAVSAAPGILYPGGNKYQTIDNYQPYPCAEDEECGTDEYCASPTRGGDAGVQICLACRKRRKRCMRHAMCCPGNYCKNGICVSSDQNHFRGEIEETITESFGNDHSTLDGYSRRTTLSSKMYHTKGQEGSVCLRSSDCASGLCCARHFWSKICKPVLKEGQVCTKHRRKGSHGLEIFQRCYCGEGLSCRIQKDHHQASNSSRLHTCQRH
# [20] = system: Inhibin beta A chain (activin A); assay: INHBA (activin A) binders on microarrays, primary screen, biochemical, small-molecule microarray, 635 nm fluorescence scan (AID 1107); conditions: small-molecule microarray binding, higher = more signal;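 also: mouse activin A protein probed at 4.33 µg/mL on printed slides; score merges bound-protein fluorescence near 667 nm with spot signal-to-noise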
Compound,composite z-score [1],z-score [2],z-score [3],z-score [4],composite z-score [5],z-score [6],composite z-score [7],composite z-score [8],composite z-score [9],composite z-score [10],composite z-score [11],composite z-score [12],composite z-score [13],z-score [14],composite z-score [15],composite z-score [16],composite z-score [17],composite z-score [18],composite z-score [19],composite z-score [20]
CC(C)(C)N1CC=CC23O[C@@H]4C=CCCOC(=O)C4[C@H]2C(=O)N(CCCCCCO)[C@@H]3C1=O (stereo not given in full),0.647,-0.0623 (inactive),-0.563 (inactive),0.352 (inactive),3.16,-0.2 (inactive),-0.171,-0.679,0.123,-0.238,1.34,0.017,0.0876,0.416 (inactive),-0.0479,-0.404,-1.09,-0.63,-0.983,0.406
Cc1ccc(S[C@]2(C(=O)NC3CC3)CC(=O)N(C(C)C)[C@@H]2c2ccc(CO)cc2I)cc1,1.27,-0.812 (inactive),-2.43 (inactive),-0.2 (inactive),2.83,-1.34 (inactive),-0.0865,-0.294,0.624,-0.196,1.37,-0.299,0.812,-1.89 (inactive),0.377,-0.122,-0.638,0.101,-1.37,0.318
O=C(NCc1ccccc1)[C@@H]1c2ccccc2C(=O)N(Cc2ccc(OC(F)(F)F)cc2)[C@H]1c1ccc(CO)cc1,0.594,-0.347 (inactive),-0.753 (inactive),-0.574 (inactive),2.62,0.301 (inactive),-0.128,-0.262,-0.577,0.148,1.34,0.658,-0.0614,-1.19 (inactive),-0.354,0.37,-0.942,-0.88,-0.808,-0.187
O=C1[C@@H]2[C@@H](CC(COc3ccccc3)=C([C@H](O)CCc3ccccc3)[C@@H]2CO)C(=O)N1Cc1ccccc1,1.08,0.77 (inactive),0.369 (inactive),3.2 (inactive),1.39,0.707 (inactive),-0.176,0.127,0.453,-0.0828,0.764,-0.0833,-0.264,0.187 (inactive),0.408,-0.0949,0.256,0.679,0.286,0.343
